aSyn UTR act: Activators via SNCA 5'UTR binding, MLPCN; 7.1% of 300,000 active; alpha-synuclein 5'UTR reporter, activators screen; activity score, % (tested at 7.5 µM), hits read low; AID 1814; in the data active = activity score below about -60%
Hits are given with their value; - = inactive. Not all results are given here.

SMILES	aSyn UTR act
Cc1csc(NC(=O)NCC2CCCC(CNC(=O)Nc3nc(C)cs3)C2)n1 (stereo unspecified)	-66
C=CCN(CC=C)C(=O)C1CCN(Cc2ccc(OCc3ccccc3)cc2)CC1	-96.8
Nc1c(C(=O)Nc2ccccc2)sc2nc(-c3ccco3)ccc12	-176
O=C(Nc1ccccc1-c1ccccc1)C12CC3CC(CC(C3)C1)C2	-78
Cc1ccc(C)c2nc3sc(C(=O)N4CCOCC4)c(N)c3cc12	-128.8
Clc1ccc(-c2n[nH]c3c2CCCC3)cc1	-70
Cc1ccccc1OCC(=O)Nc1cccc(N(C)S(C)(=O)=O)c1	-62
Cc1ccc(C(=O)N/N=C2\SCC(=O)N2c2cc(C)ccc2C)cc1	-94
CC1=CC(C)=Nc2ccc(C)cc2N1	-62.5
Cc1csc(NC(=O)c2sccc2C)n1	-68.4
CCCCc1ccc(NC(=O)CC(C)C)cc1	-70
COc1ccc(N=C(C)C2=C(O)CSC2=O)cc1	-72.0
COc1ccc2cc(-c3cc(C(=O)OCC(=O)Nc4c(C)n(C)n(-c5ccccc5)c4=O)c4ccccc4n3)ccc2c1	-
COc1ccc(-n2c(C)cc(/C=C3/SC(=S)N(C)C3=O)c2C)cc1	-85
Cc1ccc(-c2cn3c(n2)SCC3)cc1	-144
CC(=O)c1cccc(NC(=O)CSCc2ccccc2)c1	-100
COc1ccc(Oc2ccc(-c3ccn[nH]3)cc2)cc1	-76.2
C/C(CC(C)C)=N\NC(=O)Nc1ccccc1	-69.3
O=C(NCC1COc2ccccc2O1)c1cccs1 (stereo unspecified)	-64
N#Cc1ccc(C(=O)NC2CCCCCCC2)cc1	-132
Cc1ccc(C(=O)N/N=C/C2=Cc3ccccc3OC2C)cc1 (stereo unspecified)	-71
Oc1ccc(C2C(c3ccccc3)=NN=C(c3ccccc3F)N2O)c(O)c1 (stereo unspecified)	-91
Cc1cc(/C=C(\C#N)C(=O)NC2CC2)c(C)[nH]1	-144.8
Cc1nc2cc(NC(=O)CCS(=O)(=O)c3ccccc3)ccc2s1	-172
CC(=O)c1cc(C#N)c(SCc2ccccn2)nc1C	-113.6
SMILES	aSyn UTR act
Nc1ccc(S(=O)(=O)Nc2nccc(/C=C/c3ccccc3F)n2)cc1	-65
COc1ccc2c(c1OC)C(=O)N(c1ccc(F)cc1)C2	-158.9
S=c1sc2c(Cl)ncnc2n1-c1ccccc1	-
Cc1ccc(Nc2nc(-c3ccc(O)c(O)c3)cs2)nc1	-216
CN1CCN(C(=O)c2ccc(-c3cccs3)s2)CC1	-97.8
COc1ccc(/C=C/C(=O)Oc2cccc(/C=N/NC(=O)c3cccc(F)c3)c2)cc1	-151
Cc1cccc(N2CCN(C(=O)c3ccc(CS(=O)(=O)c4ccccc4C)o3)CC2C)c1 (stereo unspecified)	-
O=C(Cc1ccc(Cl)cc1)NCc1ccccc1Cl	-66.0
Nc1ccc2oc3ncccc3c(=O)c2c1	-97.5
CCOC(=O)c1cn2nc(Oc3ccc(C)cc3)ccc2n1	-75
C=C(C)C1CC=C(C)/C(=N/NC(=O)c2ccoc2C)C1 (stereo unspecified)	-150
Cc1nn(-c2ccccc2)c(C)c1C(=O)NCCc1ccccc1	-81.8
CC(C)(C)c1ccc(OCc2ccc(C(=O)N3CCOCC3)o2)cc1	-119
CCOC(=O)c1sc(=NC(=O)c2ccc(F)cc2)n(C)c1C	-103.9
O=c1c(Br)c(N2CCCC2)cnn1-c1ccccc1	-138
Clc1ccc(-n2ncc3c(NCc4ccco4)ncnc32)cc1	-226.7
O=C(c1cc2cc([N+](=O)[O-])ccc2s1)N1CCCCC1	-71
NC(=S)N=Nc1c(O)n(Cc2ccc(Br)cc2)c2ccccc12	-
Cc1ccc(-n2ncc3c(SCc4ccccc4)ncnc32)cc1	-179.8
O=C1CN(C(=S)NC(=O)c2ccc(-c3ccccc3)cc2)CCN1	-79
Cn1c(NC(=O)/C=C/c2ccc(Cl)c(Cl)c2)cc(=O)n(C)c1=O	-181
COc1ccc(OC)c2sc(N(CCCN(C)C)C(=O)c3ccc(S(=O)(=O)N4CCc5ccccc5C4)cc3)nc12	-
O=C(Nc1ccccc1Br)c1ccc(OC(=S)N2CCOCC2)cc1	-192.3
COC(c1ccccc1)c1nnc(CCC(=O)N(C)Cc2cccc(-n3cccn3)c2)o1 (stereo unspecified)	-72
Cc1ccccc1NC(=O)C1Cc2ccccc2CN1C(=O)c1ccco1 (stereo unspecified)	-132
SMILES	aSyn UTR act
O=C(CSc1nc2ccccc2s1)N1CCCCC1	-109.9
CCC(=O)Nc1cccc(-c2cn3ccccc3n2)c1	-89
COc1ccc(C#Cc2ccc3c(c2)c(=O)c2ccccc2n3C)cc1	-124.6
O=C(NC(=S)NNC(=O)[C@H]1C[C@@H]1c1ccccc1)c1cccc(F)c1	-
CCN1/C(=C2\OC(=S)N(C)C2=O)Sc2ccccc21	-129
Cc1ccc(NP(=O)(c2ccc(N(C)C)cc2NC(=O)c2cccs2)N2CCOCC2)cc1 (stereo unspecified)	-91.3
CC(=O)Nc1nc(-c2ccc3c(c2)OCO3)cs1	-130
CCOC(=O)Nc1ccc(Cc2ccncc2)cc1	-63
Cc1ccc(Cc2cnc(NC(=O)c3cccs3)s2)cc1	-91.2
Cc1nn(C)cc1CNC(=O)Nc1ccc(Cl)c(Cl)c1	-145
Cc1cc(C(=O)COc2ncnc3sccc23)c(C)n1C1CC1	-78.6
CCc1cccc(NC(=O)COc2ccccc2)c1	-92
CN(c1cccc(NC(=O)COc2ccccc2)c1)S(C)(=O)=O	-113
COc1ccccc1CC(=O)Nc1cc2oc3ccccc3c2cc1OC	-129.2
COc1cc(/C=N/NC(=O)c2ccccn2)ccc1OC(=O)c1ccc(Br)cc1	-84
O=C(COc1ccc2c3c(c(=O)oc2c1)CCC3)N1CCCCC1	-82
COc1ccc(Oc2nnnn2-c2ccccc2)cc1	-86.6
Cc1cnc(NC(=O)Nc2ccc(Cl)cc2)s1	-187
O=C(NN=C1CCCCCC1)c1c[nH]c2ccccc12	-76.9
C/C(=N\N=C(/N)c1nonc1N)c1ccc2c(c1)OCO2	-110
CCc1nnc(NC(=O)c2ccc(S(=O)(=O)N(C)Cc3ccccc3)cc2)o1	-
CC(=O)OCCCN1c2ccccc2Nc2nnc(-c3ccccc3)cc21	-155.3
COc1cc2oc3ccccc3c(=O)c2cc1OC	-119.6
CCN(CC)CCNC(=O)c1cc2c(=O)n(C)c3ccccc3c2s1	-70
O=C(Nc1ccc(C2SCCS2)cc1)c1ccccc1	-88
SMILES	aSyn UTR act
O=C(Nc1ccc2c(c1)CCC2)c1cccc(F)c1	-143
O=C(Cn1c2ccccc2c(=O)c2ccccc21)N/N=C/c1ccc(N2CCCC2)c([N+](=O)[O-])c1	-
Cc1ccc(C(=O)NCCOc2cccc(C)c2)cc1	-110.7
Nc1ccccc1C(=O)Nc1ccc(Cl)cc1Cl	-120
COc1ccc(NC(=S)NC(=O)c2ccc(Br)o2)cc1	-107
Cc1ccccc1-n1c(C)cc(/C=C(\C#N)C(=O)NCC2CCCO2)c1C (stereo unspecified)	-94
CN(/N=C/c1cc([N+](=O)[O-])ccc1O)c1ccccc1	-158.8
CCc1ccc(OCC(=O)NCc2ccco2)c(Br)c1	-70
CC(C(=O)OCc1nnc(-c2ccccc2)o1)N1C(=O)C2CCCCC2C1=O (stereo unspecified)	-63
C/C(=N\NC(=O)COc1ccc(C(C)(C)C)cc1)c1ccc(-n2ccnc2)cc1	-133
CCOC(=O)c1ccc(-c2ccc(CO)o2)cc1	-132
COc1ccc(NC(=O)c2oc3ccccc3c2NC(=O)c2ccc3c(c2)OCO3)cc1	-68.3
CC(=O)C1=NOC(CNc2ncc(C(F)(F)F)cc2Cl)C1 (stereo unspecified)	-86
CC(=O)Oc1c(Cl)cc(Cl)cc1/C=C/c1ccc2ccccc2n1	-205
Clc1cccc(/C=N/N2CCN(Cc3ccccc3)CC2)c1	-91
c1cn2cc(-c3ccc4c(c3)OCO4)nc2s1	-137.1
O=C(Nc1nc(-c2ccccc2)cs1)c1cccs1	-144
Cc1nc(CC(=O)Nc2nc(-c3ccccc3)cs2)cs1	-66
NC(=O)c1c(NC(=O)c2cccs2)sc2c1CCCCCC2	-122
